# Measurements as given in PubChem BioAssay (EPA / NIEHS).
# Activity calls are given as the source filed them. The calls were made as follows: active = hit-call score of the fitted dose curve at least 0.9, where 1 is the maximum; inactive = score below 0.9.
# How the values were obtained:
# Settings in all cases: mRNA level, 48 h; actives raise or lower the signal
# [1] = read-out: Tumor necrosis factor receptor superfamily member 6 (Homo sapiens) (UniProt P25445); experiment: LTEA_HepaRG_FAS: Life Technologies and Expression Analysis (LTEA) Assay for Fas cell surface death receptor (FAS) using HepaRG (AID 2283447)
# Procedure, shortened: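 Differentiated human HepaRG cells, pre-cultured 48 h, were exposed in duplicate for 48 h to 8-point half-log concentrations (top 100 uM, 0.5% DMSO) in serum-free induction medium; FAS mRNA measured by qRT-PCR, normalized to ACTB/GAPDH/POLR2A, bidirectional fit versus DMSO.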
# [2] = read-out: Cyclin D2 (CCND2), CCND2 (gene 894); experiment: LTEA_HepaRG_CCND2: Life Technologies and Expression Analysis (LTEA) Assay for Cyclin D2 (CCND2) using HepaRG (AID 2283449);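 also: CCND2 transcript measured by TaqMan qRT-PCR and normalised to three housekeeping genes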
# Procedure, shortened: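 Differentiated human HepaRG cells were exposed for 48 h in serum-free induction medium to eight half-log concentrations topping at 100 uM (0.5% DMSO vehicle). CCND2 mRNA was quantified by TaqMan qRT-PCR, normalised to ACTB, GAPDH and POLR2A, and fitted bidirectionally against DMSO.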
# [3] = read-out: Cyclin Dependent Kinase Inhibitor 1A (CDKN1A), CDKN1A (gene 1026); experiment: LTEA_HepaRG_CDKN1A: Life Technologies and Expression Analysis (LTEA) Assay for Cyclin Dependent Kinase Inhibitor 1A (CDKN1A) using HepaRG (AID 2283450)
# Procedure, shortened: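 Gain or loss of CDKN1A transcript is scored by bidirectional fitting against 0.5% DMSO vehicle. Human HepaRG cultures receive chemicals for 48 h across an 8-point series peaking at 100 uM; expression comes from qRT-PCR.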
# [4] = read-out: Cyclin D1 (CCND1), CCND1 (gene 595); experiment: LTEA_HepaRG_CCND1: Life Technologies and Expression Analysis (LTEA) Assay for Cyclin D1 (CCND1) using HepaRG (AID 2283451);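 as to AC50: TaqMan qRT-PCR transcript level normalised to ACTB GAPDH and POLR2A housekeeping genes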
# Procedure, shortened: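 Expression change is measured by qRT-PCR in HepaRG cells after 48 h treatment across eight concentrations topping at 100 uM, with duplicate wells and DMSO (0.5%) serving as baseline for bidirectional fitting.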
# [5] = read-out: catalase (CAT), CAT (gene 847); experiment: LTEA_HepaRG_CAT: Life Technologies and Expression Analysis (LTEA) Assay for catalase (CAT) using HepaRG (AID 2283452);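 as to AC50: TaqMan qRT-PCR signal normalized to ACTB GAPDH and POLR2A housekeeping genes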
# Procedure, shortened: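 Differentiated HepaRG cells in serum-free induction medium were dosed 48 h in duplicate, eight half-log concentrations from 100 uM in 0.5% DMSO. Transcript measured by TaqMan qRT-PCR, normalised to ACTB/GAPDH/POLR2A, fitted bidirectionally against DMSO.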
# [6] = read-out: flavin-containing dimethylaniline monooxygenases 3 (FMO3), FMO3 (gene 2328); experiment: LTEA_HepaRG_FMO3: Life Technologies and Expression Analysis (LTEA) Assay for flavin-containing dimethylaniline monooxygenases 3 (FMO3) using HepaRG (AID 2283453);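 as to AC50: FMO3 transcript by TaqMan qRT-PCR normalized to ACTB GAPDH and POLR2A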
# Procedure, shortened: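 HepaRG, 48 h exposure, 8-pt half-log series from 100 uM, 0.5% DMSO vehicle, duplicates; FMO3 transcript by Fluidigm TaqMan qRT-PCR, housekeeping-normalized; gain/loss fit vs DMSO.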
# [7] = read-out: Cytochrome P450 (CYP1A1), CYP1A1 (gene 1543); experiment: LTEA_HepaRG_CYP1A1: Life Technologies and Expression Analysis (LTEA) Assay for Cytochrome P450 (CYP1A1) using HepaRG (AID 2283454)
# Procedure, shortened: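 Using HepaRG cultures with 0.5% DMSO as vehicle, eight-concentration exposures (max 100 uM) lasted 48 h. Transcript levels were measured by TaqMan qRT-PCR and normalized to ACTB, GAPDH and POLR2A.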
# [8] = read-out: CFLAR gene, CFLAR (gene 8837); experiment: LTEA_HepaRG_CFLAR: Life Technologies and Expression Analysis (LTEA) Assay for CFLAR gene using HepaRG (AID 2283455)
# Procedure, shortened: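 HepaRG cells were plated for 48 h, switched to serum-free induction medium, then exposed in duplicate for 48 h to 8 concentrations (top 100 uM, half-log steps, 0.5% DMSO). CFLAR mRNA was measured by qRT-PCR, normalized to ACTB, GAPDH and POLR2A.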
# [9] = read-out: Forkhead box O1 (FOXO1), FOXO1 (gene 2308); experiment: LTEA_HepaRG_FOXO1: Life Technologies and Expression Analysis (LTEA) Assay for Forkhead box O1 (FOXO1) using HepaRG (AID 2283456)
# Procedure, shortened: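 Differentiated human HepaRG cells in serum-free induction medium were exposed in duplicate for 48 h to eight half-log concentrations (top 100 uM, 0.5% DMSO). FOXO1 mRNA was measured by TaqMan qRT-PCR, normalised to ACTB, GAPDH and POLR2A, and fitted bidirectionally against DMSO.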
# [10] = read-out: Forkhead box O3 (FOXO3), FOXO3 (gene 2309); experiment: LTEA_HepaRG_FOXO3: Life Technologies and Expression Analysis (LTEA) Assay for Forkhead box O3 (FOXO3) using HepaRG (AID 2283459)
# Procedure, shortened: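 Differentiated human HepaRG cells in serum-free induction medium were exposed in duplicate for 48 h to eight half-log concentrations up to 100 uM in 0.5% DMSO. FOXO3 mRNA was quantified by qRT-PCR, normalized to ACTB, GAPDH and POLR2A, with bidirectional fitting versus DMSO.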
# [11] = read-out: ABC Transporter (ABCB1), ABCB1 (gene 5243); experiment: LTEA_HepaRG_ABCB1: Life Technologies and Expression Analysis (LTEA) Assay for ABC Transporter (ABCB1) using HepaRG (AID 2283460)
# Procedure, shortened: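 Differentiated human HepaRG cells, plated 48 h then switched to serum-free induction medium, were exposed in duplicate to eight half-log concentrations up to 100 uM in 0.5% DMSO for 48 h. ABCB1 mRNA was measured by TaqMan qRT-PCR, normalized to ACTB/GAPDH/POLR2A.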
# [12] = read-out: growth arrest and DNA damage 45 (GADD45B), GADD45B (gene 4616); experiment: LTEA_HepaRG_GADD45B: Life Technologies and Expression Analysis (LTEA) Assay for growth arrest and DNA damage 45 (GADD45B) using HepaRG (AID 2283461)
# Procedure, shortened: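 Human HepaRG monolayers receive chemicals for 48 h at eight half-log concentrations, highest 100 uM, in 0.5% DMSO. Expression is measured by TaqMan qRT-PCR and normalized to ACTB, GAPDH and POLR2A.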
# [13] = read-out: ABC Transporter (ABCC3), ABCC3 (gene 8714); experiment: LTEA_HepaRG_ABCC3: Life Technologies and Expression Analysis (LTEA) Assay for ABC Transporter (ABCC3) using HepaRG (AID 2283462)
# Procedure, shortened: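 Transcriptional change of ABCC3 in HepaRG after 48 h treatment, determined by qRT-PCR normalized to endogenous controls. Concentrations spanned eight half-log steps to 100 uM in 0.5% DMSO.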
# [14] = read-out: ABC Transporter (ABCB11), ABCB11 (gene 8647); experiment: LTEA_HepaRG_ABCB11: Life Technologies and Expression Analysis (LTEA) Assay for ABC Transporter (ABCB11) using HepaRG (AID 2283463)
# Procedure, shortened: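 Differentiated human HepaRG cells were exposed for 48 h in serum-free induction medium to eight half-log concentrations up to 100 uM in 0.5% DMSO. ABCB11 mRNA was quantified by qRT-PCR, normalized to ACTB, GAPDH and POLR2A, and fitted bidirectionally versus DMSO.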
# [15] = read-out: ABC Transporter (ABCC2), ABCC2 (gene 1244); experiment: LTEA_HepaRG_ABCC2: Life Technologies and Expression Analysis (LTEA) Assay for ABC Transporter (ABCC2) using HepaRG (AID 2283464)
# Procedure, shortened: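 After plating and 48 h culture, HepaRG medium is replaced with serum-free induction medium and chemicals are added (8 concentrations, max 100 uM, 0.5% DMSO) for 48 h. Total RNA then undergoes qRT-PCR for ABCC2 with housekeeping normalization.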
# [16] = read-out: Fatty acid synthase (Homo sapiens) (UniProt P49327); experiment: LTEA_HepaRG_FASN: Life Technologies and Expression Analysis (LTEA) Assay for Fatty Acid Synthase (FASN) using HepaRG (AID 2283448)
# Procedure, shortened: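 Differentiated human HepaRG cells were exposed for 48 h in serum-free induction medium to eight half-log concentrations up to 100 uM in 0.5% DMSO, in duplicate. FASN mRNA was quantified by TaqMan qRT-PCR, normalized to ACTB/GAPDH/POLR2A, and fitted bidirectionally against DMSO.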
# [17] = read-out: growth arrest and DNA damage 45 (GADD45A), GADD45A (gene 1647); experiment: LTEA_HepaRG_GADD45A: Life Technologies and Expression Analysis (LTEA) Assay for growth arrest and DNA damage 45 (GADD45A) using HepaRG (AID 2283458)
# Procedure, shortened: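 Differentiated HepaRG cells were exposed in duplicate for 48 h in serum-free induction medium to 8-point half-log concentrations up to 100 uM in 0.5% DMSO. GADD45A mRNA was measured by TaqMan qRT-PCR, normalized to ACTB, GAPDH and POLR2A, with bidirectional fitting versus DMSO.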
# Fatty acid synthase (Homo sapiens), sequence (P49327 whole entry, looked up): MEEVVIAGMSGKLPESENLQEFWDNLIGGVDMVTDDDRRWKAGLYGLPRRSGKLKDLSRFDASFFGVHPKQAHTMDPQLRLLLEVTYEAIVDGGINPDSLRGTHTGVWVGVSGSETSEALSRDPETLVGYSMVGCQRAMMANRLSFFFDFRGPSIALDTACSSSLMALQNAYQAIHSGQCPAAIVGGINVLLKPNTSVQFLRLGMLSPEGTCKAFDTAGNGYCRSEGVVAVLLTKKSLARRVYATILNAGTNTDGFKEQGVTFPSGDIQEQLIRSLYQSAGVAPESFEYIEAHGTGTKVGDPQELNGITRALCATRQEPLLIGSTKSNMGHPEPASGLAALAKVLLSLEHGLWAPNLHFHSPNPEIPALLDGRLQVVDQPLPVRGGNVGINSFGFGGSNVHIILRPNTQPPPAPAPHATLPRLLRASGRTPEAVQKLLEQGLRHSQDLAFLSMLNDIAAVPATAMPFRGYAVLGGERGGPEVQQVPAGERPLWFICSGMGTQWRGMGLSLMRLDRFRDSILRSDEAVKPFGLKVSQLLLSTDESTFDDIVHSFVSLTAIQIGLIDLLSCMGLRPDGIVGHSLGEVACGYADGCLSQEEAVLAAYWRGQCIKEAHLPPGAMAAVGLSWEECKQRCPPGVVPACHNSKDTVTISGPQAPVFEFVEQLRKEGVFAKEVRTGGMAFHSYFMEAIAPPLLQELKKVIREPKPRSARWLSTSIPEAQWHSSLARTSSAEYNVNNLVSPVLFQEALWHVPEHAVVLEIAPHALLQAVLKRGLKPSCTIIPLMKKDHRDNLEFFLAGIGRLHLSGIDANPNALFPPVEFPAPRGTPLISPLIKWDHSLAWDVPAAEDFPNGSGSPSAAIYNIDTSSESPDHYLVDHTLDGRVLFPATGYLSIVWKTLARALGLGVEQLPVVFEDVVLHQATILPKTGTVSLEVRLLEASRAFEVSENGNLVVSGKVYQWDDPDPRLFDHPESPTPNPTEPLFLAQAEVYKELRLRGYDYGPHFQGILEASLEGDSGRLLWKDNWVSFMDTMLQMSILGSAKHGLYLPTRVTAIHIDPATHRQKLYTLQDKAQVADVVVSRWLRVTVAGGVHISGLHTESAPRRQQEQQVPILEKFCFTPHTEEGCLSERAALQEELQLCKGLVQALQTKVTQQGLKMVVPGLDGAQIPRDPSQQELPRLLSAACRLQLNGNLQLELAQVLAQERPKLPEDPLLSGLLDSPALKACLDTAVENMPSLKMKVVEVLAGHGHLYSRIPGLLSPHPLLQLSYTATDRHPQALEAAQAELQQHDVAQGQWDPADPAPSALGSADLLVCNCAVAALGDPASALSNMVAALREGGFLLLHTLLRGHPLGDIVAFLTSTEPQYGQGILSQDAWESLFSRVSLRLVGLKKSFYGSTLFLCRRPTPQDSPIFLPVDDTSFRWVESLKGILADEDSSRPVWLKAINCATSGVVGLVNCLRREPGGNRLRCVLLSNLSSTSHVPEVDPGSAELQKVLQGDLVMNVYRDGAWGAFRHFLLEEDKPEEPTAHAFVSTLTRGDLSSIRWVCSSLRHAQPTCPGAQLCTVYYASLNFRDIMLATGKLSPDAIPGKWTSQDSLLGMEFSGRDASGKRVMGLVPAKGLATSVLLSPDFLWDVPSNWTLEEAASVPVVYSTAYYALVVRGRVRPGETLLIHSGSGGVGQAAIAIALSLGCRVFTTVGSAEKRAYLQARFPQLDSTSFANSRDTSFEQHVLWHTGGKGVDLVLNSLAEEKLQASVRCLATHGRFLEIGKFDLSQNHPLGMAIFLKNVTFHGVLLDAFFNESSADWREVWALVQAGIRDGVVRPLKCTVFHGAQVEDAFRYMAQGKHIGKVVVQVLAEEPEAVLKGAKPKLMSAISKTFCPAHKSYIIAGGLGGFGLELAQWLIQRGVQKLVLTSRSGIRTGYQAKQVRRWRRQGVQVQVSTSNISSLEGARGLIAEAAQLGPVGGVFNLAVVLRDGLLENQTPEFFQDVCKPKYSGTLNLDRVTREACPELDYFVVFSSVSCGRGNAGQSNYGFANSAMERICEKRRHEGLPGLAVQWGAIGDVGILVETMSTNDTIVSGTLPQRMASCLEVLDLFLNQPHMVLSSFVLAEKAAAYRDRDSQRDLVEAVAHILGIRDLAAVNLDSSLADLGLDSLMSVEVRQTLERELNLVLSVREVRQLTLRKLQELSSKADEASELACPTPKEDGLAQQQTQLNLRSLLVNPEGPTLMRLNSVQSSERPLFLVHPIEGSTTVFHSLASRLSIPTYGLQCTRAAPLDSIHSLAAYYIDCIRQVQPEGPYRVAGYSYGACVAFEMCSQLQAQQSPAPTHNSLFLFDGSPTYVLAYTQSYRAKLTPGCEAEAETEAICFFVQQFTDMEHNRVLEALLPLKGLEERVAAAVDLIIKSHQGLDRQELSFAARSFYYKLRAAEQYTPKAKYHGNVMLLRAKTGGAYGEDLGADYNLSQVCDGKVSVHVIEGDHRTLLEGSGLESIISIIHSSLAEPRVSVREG
compound,measurement,setting,value
N[C@@H](Cc1cc(I)c(Oc2ccc(O)c(I)c2)c(I)c1)C(=O)O,outcome,[1],inactive
same,outcome,[2],inactive
same,outcome,[3],inactive
same,outcome,[4],inactive
same,AC50,[5],7.94 µM (active)
same,AC50,[6],40 µM (active)
same,AC50,[7],0.0392 µM (active)
same,outcome,[8],inactive
same,outcome,[9],inactive
same,outcome,[10],inactive
same,AC50,[11],73.3 µM (active)
same,AC50,[12],7.94 µM (active)
same,outcome,[13],inactive
same,AC50,[14],7.94 µM (active)
same,AC50,[15],7.94 µM (active)
CCCCOC(=O)C(C)Oc1ccc(Oc2ccc(C(F)(F)F)cn2)cc1 (centres undefined),outcome,[1],inactive
same,outcome,[3],inactive
same,outcome,[4],inactive
same,outcome,[5],inactive
same,outcome,[6],inactive
same,AC50,[7],9.92 µM (active)
same,outcome,[8],inactive
same,outcome,[9],inactive
same,outcome,[10],inactive
same,outcome,[11],inactive
same,outcome,[12],inactive
same,outcome,[13],inactive
same,outcome,[14],inactive
same,outcome,[15],inactive
C[C@]12CC[C@@H]3c4ccc(O)cc4C[C@@H](CCCCCCCCCS(=O)CCCC(F)(F)C(F)(F)F)[C@H]3[C@@H]1CC[C@@H]2O (some centres undefined),AC50,[1],0.0482 µM (active)
same,outcome,[16],inactive
same,AC50,[2],0.05 µM (active)
same,outcome,[3],inactive
same,AC50,[4],0.0338 µM (active)
same,AC50,[6],44.4 µM (active)
same,outcome,[7],inactive
same,outcome,[8],inactive
same,outcome,[10],inactive
same,AC50,[11],27.8 µM (active)
same,outcome,[12],inactive
same,AC50,[13],30.9 µM (active)
same,AC50,[14],10.5 µM (active)
same,AC50,[15],22.4 µM (active)
CC(C)CCCCCCc1ccc(O)cc1,outcome,[1],inactive
same,outcome,[2],inactive
same,outcome,[3],inactive
same,outcome,[4],inactive
same,outcome,[5],inactive
same,outcome,[6],inactive
same,AC50,[7],50 µM (active)
same,outcome,[8],inactive
same,outcome,[17],inactive
same,outcome,[10],inactive
same,outcome,[11],inactive
same,outcome,[12],inactive
same,outcome,[13],inactive
same,outcome,[14],inactive
same,outcome,[15],inactive
O=C(O)C1(C(=O)Nc2ccc(Cl)cc2Cl)CC1,outcome,[1],inactive
same,outcome,[3],inactive
same,AC50,[4],83.3 µM (active)
same,AC50,[6],67 µM (active)
same,AC50,[7],50 µM (active)
same,outcome,[8],inactive
same,outcome,[10],inactive
same,AC50,[11],50 µM (active)
same,outcome,[12],inactive
same,outcome,[13],inactive
same,AC50,[14],61 µM (active)
same,AC50,[15],66.4 µM (active)
CCN(CC)C(=O)c1cccc(C)c1,outcome,[1],inactive
same,outcome,[2],inactive
same,outcome,[3],inactive
same,outcome,[4],inactive
same,outcome,[6],inactive
same,AC50,[7],50 µM (active)
same,outcome,[8],inactive
same,outcome,[9],inactive
same,outcome,[10],inactive
same,outcome,[11],inactive
same,outcome,[12],inactive
same,outcome,[13],inactive
same,outcome,[14],inactive
same,AC50,[15],21.5 µM (active)
CCCCCCC(C)OC(=O)COc1nc(F)c(Cl)c(N)c1Cl (centres undefined),outcome,[1],inactive
same,outcome,[2],inactive
same,outcome,[3],inactive
same,outcome,[4],inactive
same,outcome,[5],inactive
same,outcome,[6],inactive
same,outcome,[7],inactive
same,outcome,[8],inactive
same,outcome,[17],inactive
same,outcome,[10],inactive
same,outcome,[11],inactive
same,outcome,[12],inactive
same,outcome,[13],inactive
same,outcome,[14],inactive
same,outcome,[15],inactive
